This is an account of results in PubChem BioAssay (EPA / NIEHS).

Active and inactive are the calls of the source. Rule for the calls: active = hit-call score of the fitted dose curve at least 0.9, where 1 is the maximum; inactive = score below 0.9.

The nature of experiment [1]: ATG_M_61_CIS: Attagene CIS-FACTORIAL HepG2 Assay for M61 Transcription Factor (Internal Marker) (AID 2282937). The settings on record: HepG2 Attagene CIS-FACTORIAL M61 internal marker reporter; actives raise or lower the signal. The procedure, abridged: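 Fluorescence from labelled cDNA fragments, separated by capillary electrophoresis, quantifies reporter induction. HepG2 cells bearing transiently transfected cis-promoter MRTUs were incubated with test chemical for 24 h; DMSO defined baseline for gain/loss fitting.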

Experiment [2] in a line: ATG_EGR_CIS: Attagene CIS-FACTORIAL HepG2 Assay for human Early Growth Response 1 (EGR1) (AID 2282938). Conditions: HepG2 Attagene CIS-FACTORIAL EGR reporter mRNA; actives raise or lower the signal. The essentials: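 Cell-based multiplex transcription assay: HepG2 carrying transfected cis-element reporter units, 24 h chemical treatment. Fluorescence from capillary electrophoresis of RT-PCR products gives mRNA levels; fitting is bidirectional relative to DMSO.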

Experiment [3] in a line: ATG_M_19_CIS: Attagene CIS-FACTORIAL HepG2 Assay for M19 Transcription Factor (Internal Marker) (AID 2282939). Conditions: HepG2 Attagene CIS-FACTORIAL M19 internal marker reporter; actives raise or lower the signal. The essentials:
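Signals come from fluorescence of labelled reporter-specific PCR fragments resolved by capillary electrophoresis, following 24 h treatment of HepG2 cells transfected with cis-promoter reporter units; activity was fitted in both directions relative to DMSO.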

The nature of experiment [4]: ATG_ERE_CIS: Attagene CIS-FACTORIAL HepG2 Assay for Estrogen Response Element (ERE) (AID 2282940). The settings on record: HepG2 ERE cis-reporter, Attagene RNA transcript; actives raise or lower the signal. The essentials: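 Fluorescence of capillary-separated, FAM-labelled reporter cDNA fragments indicates reporter mRNA levels in HepG2 cells exposed to chemicals for 24 h. Transient transfection with cis-regulated units; data fitted in both directions against DMSO.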

The nature of experiment [5]: ATG_Ets_CIS: Attagene CIS-FACTORIAL HepG2 Assay for human Erythroblast Transformation Specific (ETS) (AID 2282941). Conditions: HepG2 ETS cis-reporter transcription, actives raise or lower the signal. The procedure, abridged:
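HepG2 cells transiently transfected with cis-promoter reporter transcription units were dosed for 24 h; reporter mRNA was measured by RT-PCR, 6-FAM primer extension, HpaI digestion and capillary electrophoresis, with bidirectional fitting against DMSO baseline.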

Experiment [6] can be described thus: ATG_GATA_CIS: Attagene CIS-FACTORIAL HepG2 Assay for human GATA Binding Protein (AID 2282944). Conditions: HepG2 GATA cis-element reporter, Attagene multiplex mRNA; actives raise or lower the signal. The essentials: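 After transfecting HepG2 cells with multiple cis-regulated reporter units, chemicals are dosed for 24 h; isolated RNA undergoes RT-PCR and fluorescent labeling before capillary electrophoresis, with activity expressed against DMSO.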

Experiment [7] is described as follows: ATG_GLI_CIS: Attagene CIS-FACTORIAL HepG2 Assay for human Zinc Finger Protein GLI1 (AID 2282945). Conditions: HepG2, Attagene cis-factorial reporter mRNA, GLI element; actives raise or lower the signal. The essentials:
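Transiently transfected HepG2 cells report endogenous transcription factor activity via cis-element-driven reporter units. After 24 h compound exposure, reporter mRNA was measured by RT-PCR with capillary electrophoresis; bidirectional fitting against DMSO baseline.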

Experiment [8] addresses Bile acid receptor (Homo sapiens) (UniProt Q96RI1). The experiment can be described thus: ATG_IR1_CIS: Attagene CIS-FACTORIAL HepG2 Assay for human Nuclear Receptor Subfamily 1 Group H Member 4 (NR1H4), IR1 submotif (AID 2282946). Conditions: IR1 reporter transcription, actives raise or lower the signal. The procedure, abridged: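 HepG2 cells transiently transfected with multiple cis-promoter-driven reporter units to measure endogenous transcription factor activity; 24 h exposure. Reporter mRNA read by RT-PCR, FAM labelling, HpaI digestion and capillary electrophoresis. Bidirectional fit versus DMSO.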

The nature of experiment [9]: ATG_GRE_CIS: Attagene CIS-FACTORIAL HepG2 Assay for human Glucocorticoid Response Elements (GRE) (AID 2282947). Conditions: HepG2 GRE cis-reporter, Attagene multiplex mRNA; actives raise or lower the signal. The procedure, abridged: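 Transiently transfected HepG2 cells carrying GRE cis-reporter units (endogenous TF activity) dosed 24 h; reporter mRNA quantified by RT-PCR, 6-FAM labelling, HpaI digestion and capillary electrophoresis. Bidirectional fit versus DMSO baseline.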

Experiment [10] is described as follows: ATG_ISRE_CIS: Attagene CIS-FACTORIAL HepG2 Assay for human Interferon Regulatory Factor 1 (IRF1) binding to an Interferon-Stimulated Response Element (ISRE) (AID 2282948). The settings on record: HepG2 ISRE cis-reporter (Attagene), mRNA transcription readout; actives raise or lower the signal. The essentials: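 HepG2 cells transiently transfected with multiplexed cis-promoter reporter units; after 24 h compound exposure, reporter mRNA quantified by RT-PCR, FAM labelling, HpaI digestion and capillary electrophoresis. Bidirectional fit versus DMSO baseline.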

A short description of experiment [11]: ATG_M_32_CIS: Attagene CIS-FACTORIAL HepG2 Assay for M32 Transcription Factor (Internal Marker) (AID 2282949).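 Note: background control marker of the multiplexed CIS panel rather than a real target.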 The settings on record: HepG2 Attagene cis-factorial M32 reporter, mRNA; actives raise or lower the signal. The procedure, abridged:
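HepG2 cells transiently transfected with multiplexed cis-regulated reporter units, dosed 24 h. Reporter mRNA quantified by RT-PCR, 6-FAM labelling, HpaI digestion and capillary electrophoresis; bidirectional fit vs DMSO.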

Experiment [12] is described as follows: ATG_M_06_CIS: Attagene CIS-FACTORIAL HepG2 Assay for M06 Transcription Factor (Internal Marker) (AID 2282950). Conditions: HepG2 Attagene CIS-FACTORIAL M06 internal marker reporter; actives raise or lower the signal. The procedure, abridged: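 HepG2 liver cells, 24 h exposure. Reporter transcripts from transfected cis-element constructs quantified by RT-PCR/capillary electrophoresis fluorescence. Bidirectional curve fit against DMSO.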

Experiment [13] concerns the target Hypoxia-inducible factor 1-alpha (Homo sapiens) (UniProt Q16665). As to the kind of experiment: ATG_HIF1a_CIS: Attagene CIS-FACTORIAL HepG2 Assay for human Hypoxia Inducible Factor 1 (HIF1A) (AID 2282951). The settings on record: HepG2 Attagene cis-factorial HIF1a reporter transcription; actives raise or lower the signal. The essentials:
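In this multiplexed cell assay, HepG2 cells bearing transfected cis reporters are dosed for 24 h and reporter mRNA is read by RT-PCR plus capillary electrophoresis; signal increases and decreases are both scored against DMSO.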

Experiment [14] has as its target Hepatocyte nuclear factor 6 (Homo sapiens) (UniProt Q9UBC0). The experiment can be described thus: ATG_HNF6_CIS: Attagene CIS-FACTORIAL HepG2 Assay for human Hepatocyte Nuclear Factor 6 (HNF6) (AID 2282952). The settings on record: HepG2 Attagene cis-factorial HNF6 reporter transcription; actives raise or lower the signal. The essentials:
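Multiplexed mRNA reporter assay in transfected HepG2; 24 h dosing; RT-PCR plus capillary electrophoresis fluorescence; DMSO-referenced bidirectional curve fitting.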

The target in experiment [15] is Heat shock factor protein 1 (Homo sapiens) (UniProt Q00613). As to the kind of experiment: ATG_HSE_CIS: Attagene CIS-FACTORIAL HepG2 Assay for human Heat Shock Transcription Factor 1 (HSE) (AID 2282953). The settings on record: HepG2 HSE cis-reporter, Attagene RNA transcription; actives raise or lower the signal. The procedure, abridged:
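Endogenous transcription factor activity captured via cis-promoter reporter units transfected into HepG2; treatment lasted 24 h. Fluorescence intensity of reporter fragments analysed with bidirectional curve fitting, DMSO baseline.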

The nature of experiment [16]: ATG_MRE_CIS: Attagene CIS-FACTORIAL HepG2 Assay for human Metal Responsive Element (MRE) (AID 2282954). The settings on record: HepG2 MRE cis-reporter transcription, Attagene multiplex; actives raise or lower the signal. The essentials:
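HepG2 cells transiently transfected with cis-element-driven reporter units; mRNA measured 24 h after dosing. Reporter transcripts quantified by RT-PCR, FAM labelling, HpaI digestion and capillary electrophoresis; bidirectional fit versus DMSO.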

Experiment [17] is described as follows: ATG_PBREM_CIS: Attagene CIS-FACTORIAL HepG2 Assay for human Phenobarbital-responsive Enhancer Module (PBREM) (AID 2282955). Conditions: HepG2 PBREM cis-reporter, Attagene multiplexed transcription; actives raise or lower the signal. The procedure, abridged:
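After a 24 h incubation with test chemical, transfected HepG2 cells yield total RNA; reporter-specific RT-PCR products are fluorescently labelled, HpaI-digested and resolved by capillary electrophoresis against ROX size standards.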

Experiment [18] deals with Paired box protein Pax-6 (Homo sapiens) (UniProt P26367). The experiment can be described thus: ATG_Pax6_CIS: Attagene CIS-FACTORIAL HepG2 Assay for human Paired Box 6 (PAX6) (AID 2282956). The settings on record: HepG2 CIS-FACTORIAL PAX6 reporter transcription, RNA readout; actives raise or lower the signal. The essentials:
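HepG2 cells transiently transfected with multiplexed cis-promoter reporter units (endogenous TF activity) were dosed for 24 h. Reporter mRNA was quantified by RT-PCR, 6-FAM labeling, HpaI digestion and capillary electrophoresis; bidirectional fitting versus DMSO baseline.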

A short description of experiment [19]: ATG_FoxO_CIS: Attagene CIS-FACTORIAL HepG2 Assay for human Forkhead box O (FoxO) (AID 2282943). The settings on record: HepG2 Attagene cis-reporter, FoxO element, mRNA; actives raise or lower the signal. The procedure, abridged: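 Read-out: fluorescence of 6-FAM-labelled reporter cDNA fragments resolved by capillary electrophoresis. Transiently transfected HepG2 cells were dosed for 24 h; activity fitted in both directions relative to DMSO controls.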

In experiment [20] the target is Hepatocyte nuclear factor 3-beta (Homo sapiens) (UniProt Q9Y261). As to the kind of experiment: ATG_FoxA2_CIS: Attagene CIS-FACTORIAL HepG2 Assay for human Forkhead box A2 (FOXA2) (AID 2282942). The settings on record: HepG2 cis-reporter transcription factor activity, 24 h; actives raise or lower the signal. The procedure, abridged: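 In transiently transfected human HepG2 cells, promoter-driven reporter mRNA levels after 24 h chemical exposure are determined via RT-PCR with capillary electrophoresis. DMSO serves as baseline for bidirectional fitting.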
Hepatocyte nuclear factor 3-beta (Homo sapiens), sequence (Q9Y261 whole entry, looked up): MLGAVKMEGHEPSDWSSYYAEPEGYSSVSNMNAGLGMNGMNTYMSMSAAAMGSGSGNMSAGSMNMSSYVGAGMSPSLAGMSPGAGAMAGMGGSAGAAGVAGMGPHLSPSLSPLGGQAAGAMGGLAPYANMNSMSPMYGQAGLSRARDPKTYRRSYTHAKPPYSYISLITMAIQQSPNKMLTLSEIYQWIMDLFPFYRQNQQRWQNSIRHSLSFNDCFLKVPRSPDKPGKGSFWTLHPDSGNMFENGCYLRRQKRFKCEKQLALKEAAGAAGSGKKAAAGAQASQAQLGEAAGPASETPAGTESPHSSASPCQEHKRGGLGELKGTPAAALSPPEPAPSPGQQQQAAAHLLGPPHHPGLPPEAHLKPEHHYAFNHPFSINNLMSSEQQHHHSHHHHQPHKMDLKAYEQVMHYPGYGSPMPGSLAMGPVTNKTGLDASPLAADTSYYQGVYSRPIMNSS

Heat shock factor protein 1 (Homo sapiens), sequence (Q00613 whole entry, looked up, the tested form may be a part): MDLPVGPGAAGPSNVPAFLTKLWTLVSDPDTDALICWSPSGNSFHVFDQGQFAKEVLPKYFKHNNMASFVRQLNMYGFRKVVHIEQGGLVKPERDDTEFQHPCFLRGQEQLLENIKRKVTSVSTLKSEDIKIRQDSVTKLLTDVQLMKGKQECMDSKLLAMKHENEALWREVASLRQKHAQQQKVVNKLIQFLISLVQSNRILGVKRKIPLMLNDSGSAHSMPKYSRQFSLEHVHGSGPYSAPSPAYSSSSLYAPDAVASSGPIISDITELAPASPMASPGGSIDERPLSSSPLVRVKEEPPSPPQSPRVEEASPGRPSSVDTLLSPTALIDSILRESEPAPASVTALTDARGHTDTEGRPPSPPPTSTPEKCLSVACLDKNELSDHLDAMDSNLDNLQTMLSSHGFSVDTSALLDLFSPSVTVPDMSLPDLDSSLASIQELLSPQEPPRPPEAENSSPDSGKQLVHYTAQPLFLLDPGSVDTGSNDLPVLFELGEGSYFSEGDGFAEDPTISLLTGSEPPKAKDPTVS
Paired box protein Pax-6 (Homo sapiens), sequence (P26367 whole entry, looked up): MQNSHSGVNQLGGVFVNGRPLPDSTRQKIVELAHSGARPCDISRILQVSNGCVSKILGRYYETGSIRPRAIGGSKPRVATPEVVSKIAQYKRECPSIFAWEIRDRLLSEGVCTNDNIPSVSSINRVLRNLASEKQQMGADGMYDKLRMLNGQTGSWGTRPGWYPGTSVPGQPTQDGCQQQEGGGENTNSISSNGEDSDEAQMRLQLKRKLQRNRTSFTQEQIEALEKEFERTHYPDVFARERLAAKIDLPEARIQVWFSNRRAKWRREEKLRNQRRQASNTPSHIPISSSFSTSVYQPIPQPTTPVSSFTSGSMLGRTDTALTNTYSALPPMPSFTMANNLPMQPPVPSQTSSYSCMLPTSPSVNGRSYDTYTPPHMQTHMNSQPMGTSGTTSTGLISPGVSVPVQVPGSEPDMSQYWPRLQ
Hypoxia-inducible factor 1-alpha (Homo sapiens), sequence (Q16665 whole entry, looked up): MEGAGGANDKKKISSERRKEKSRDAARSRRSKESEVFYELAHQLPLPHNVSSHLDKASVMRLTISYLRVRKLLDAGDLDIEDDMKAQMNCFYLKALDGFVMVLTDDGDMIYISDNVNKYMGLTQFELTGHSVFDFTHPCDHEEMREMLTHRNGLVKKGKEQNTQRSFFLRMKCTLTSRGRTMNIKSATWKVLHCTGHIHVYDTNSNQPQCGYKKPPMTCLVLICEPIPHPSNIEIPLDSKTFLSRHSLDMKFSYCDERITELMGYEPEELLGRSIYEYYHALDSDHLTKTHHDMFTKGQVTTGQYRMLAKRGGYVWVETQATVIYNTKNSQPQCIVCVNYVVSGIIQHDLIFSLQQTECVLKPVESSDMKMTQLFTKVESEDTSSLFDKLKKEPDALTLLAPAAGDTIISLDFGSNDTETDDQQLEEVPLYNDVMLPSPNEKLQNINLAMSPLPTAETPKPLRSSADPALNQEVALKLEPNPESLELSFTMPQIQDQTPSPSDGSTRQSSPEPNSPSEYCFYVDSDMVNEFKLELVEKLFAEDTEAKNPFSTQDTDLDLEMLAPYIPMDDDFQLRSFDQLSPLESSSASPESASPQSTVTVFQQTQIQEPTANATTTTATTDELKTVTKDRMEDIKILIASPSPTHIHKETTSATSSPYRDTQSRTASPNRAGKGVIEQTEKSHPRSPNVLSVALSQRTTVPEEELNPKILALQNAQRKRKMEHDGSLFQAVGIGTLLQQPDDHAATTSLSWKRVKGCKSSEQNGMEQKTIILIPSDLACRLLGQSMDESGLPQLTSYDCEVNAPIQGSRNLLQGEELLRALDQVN
Bile acid receptor (Homo sapiens), sequence (Q96RI1 whole entry, looked up): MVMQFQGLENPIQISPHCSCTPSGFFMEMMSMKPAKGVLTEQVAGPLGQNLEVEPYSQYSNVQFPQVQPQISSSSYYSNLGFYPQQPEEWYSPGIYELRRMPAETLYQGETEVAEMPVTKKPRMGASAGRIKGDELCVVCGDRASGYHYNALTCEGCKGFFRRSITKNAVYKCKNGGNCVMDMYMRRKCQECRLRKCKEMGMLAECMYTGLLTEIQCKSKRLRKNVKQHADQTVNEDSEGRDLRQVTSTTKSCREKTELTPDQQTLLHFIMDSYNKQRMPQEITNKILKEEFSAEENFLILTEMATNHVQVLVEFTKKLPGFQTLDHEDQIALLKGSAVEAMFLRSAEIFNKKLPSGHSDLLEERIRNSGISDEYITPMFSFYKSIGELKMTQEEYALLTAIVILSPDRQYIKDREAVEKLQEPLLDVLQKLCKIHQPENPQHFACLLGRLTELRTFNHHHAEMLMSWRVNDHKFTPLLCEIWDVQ
Hepatocyte nuclear factor 6 (Homo sapiens), sequence (Q9UBC0 whole entry, looked up): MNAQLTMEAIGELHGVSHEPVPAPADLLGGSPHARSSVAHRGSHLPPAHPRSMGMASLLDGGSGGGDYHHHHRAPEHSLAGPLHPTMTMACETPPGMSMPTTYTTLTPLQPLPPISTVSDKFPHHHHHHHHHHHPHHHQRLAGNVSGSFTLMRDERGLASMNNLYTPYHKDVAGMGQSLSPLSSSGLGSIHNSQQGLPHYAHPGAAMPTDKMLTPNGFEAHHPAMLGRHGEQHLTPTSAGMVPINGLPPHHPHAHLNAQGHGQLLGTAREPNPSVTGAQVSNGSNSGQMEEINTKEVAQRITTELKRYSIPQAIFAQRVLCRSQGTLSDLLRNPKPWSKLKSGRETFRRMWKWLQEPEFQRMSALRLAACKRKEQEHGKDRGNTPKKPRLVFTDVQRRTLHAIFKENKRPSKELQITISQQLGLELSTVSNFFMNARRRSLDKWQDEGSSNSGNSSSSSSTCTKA

Consider `Cc1ccc(CCl)cc1`, for which the result in experiment [1], in [2], in experiment [3], in experiment [4], in experiment [5] and in [6] was inactive. For the same compound, the outcome in experiment [7], in experiment [8], in experiment [9], in experiment [10], in [11] and in experiment [12] was inactive. In addition, the compound was classed as inactive in [13], in [14], in [15], in [16], in experiment [17] and in [18].
As usually defined, the AC50 is the concentration at which the activity in the assay is half-maximal. Regarding `O=S(=O)(Oc1ccc(Cl)cc1)c1ccc(Cl)cc1`, the compound was called inactive in [1], in [2], in [3], in experiment [4], in [5] and in experiment [19]. Further, the call in experiment [7], in [9], in experiment [10], in [11], in experiment [12] and in experiment [13] was inactive. In addition, the compound was classed as inactive in experiment [14] and in [18]. Moreover, the AC50 was 53.3 µM (active) in experiment [16] and 10.8 µM (active) in experiment [17].
For `O=C(CBr)c1ccc(O)cc1`, the outcome in experiment [1], in experiment [2], in experiment [3], in experiment [5], in experiment [20] and in experiment [19] was inactive. The compound was classed as inactive in experiment [6], in [7], in [8], in [9], in [10] and in experiment [11]. Besides, the outcome in experiment [12], in [13], in [14], in [16] and in experiment [18] was inactive.
Take `C1CN2CCN1CC2`: the compound was classed as inactive in [1], in [2], in experiment [3], in experiment [4], in experiment [20] and in experiment [19]. Besides, the compound was called inactive in [7], in experiment [10], in [11], in [14], in [15] and in [16]. Further, the result in [17] and in experiment [18] was inactive. Further, the AC50 in experiment [13] is 50.5 µM (active).
Take `CCOC(=O)C(SP(=S)(OC)OC)c1ccccc1` (stereo not given): the compound was called inactive in experiment [1], in experiment [2], in [3], in [5], in [20] and in experiment [19]. The compound was classed as inactive in experiment [6], in [7], in experiment [8], in experiment [9], in [10] and in [11]. Also, the call in experiment [12], in experiment [13], in experiment [14], in [15], in experiment [17] and in [18] was inactive. Moreover, the AC50 in experiment [16] was 37.3 µM (active).
As to `CCCCS(=O)(=O)Cl`, the outcome in experiment [1], in experiment [2], in [3], in experiment [5], in experiment [20] and in [19] was inactive. Besides, the call in [6], in [7], in experiment [8], in [9], in [10] and in experiment [11] was inactive. Besides, the call in experiment [13], in experiment [14], in [15], in [16], in [17] and in experiment [18] was inactive.
For `C[C@H]1C(=O)O[C@@H]2CCN3CC=C(COC(=O)[C@](C)(O)[C@]1(C)O)[C@H]23`, the compound was called inactive in experiment [1], in [2], in [3], in experiment [4], in [20] and in experiment [19]. The outcome in experiment [7], in experiment [8], in experiment [9], in experiment [10], in [11] and in [14] was inactive. Besides, the outcome in experiment [15], in experiment [16] and in experiment [18] was inactive.
For the compound `N#Cc1ccncc1`, the result in experiment [1], in [2], in experiment [3], in [4], in experiment [20] and in experiment [19] was inactive. Moreover, the result in experiment [6], in experiment [7], in [9], in experiment [10], in [11] and in experiment [12] was inactive. For the same compound, the call in experiment [13], in experiment [14], in [15], in [16] and in experiment [18] was inactive.
